Article PMC4336329 (PLoS ONE, 2015)
Among all 310,000 compounds or so, about 14,000 (4.5%) showed an effect of 50% or more. The effect is printed as a negative number. Only a selection was taken, and strong results are over-represented in it overall.
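Note: peak tail current of the secondary pulse compared with the same well before compound.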

The compounds below were run against human ether-à-go-go-related gene (hERG) potassium channel (human, UniProt Q12809) (assay: primary screen, population patch clamp on CHO cells stably expressing hERG; higher = less effect of the substance).
human ether-à-go-go-related gene (hERG) potassium channel, sequence (Q12809 whole entry, looked up): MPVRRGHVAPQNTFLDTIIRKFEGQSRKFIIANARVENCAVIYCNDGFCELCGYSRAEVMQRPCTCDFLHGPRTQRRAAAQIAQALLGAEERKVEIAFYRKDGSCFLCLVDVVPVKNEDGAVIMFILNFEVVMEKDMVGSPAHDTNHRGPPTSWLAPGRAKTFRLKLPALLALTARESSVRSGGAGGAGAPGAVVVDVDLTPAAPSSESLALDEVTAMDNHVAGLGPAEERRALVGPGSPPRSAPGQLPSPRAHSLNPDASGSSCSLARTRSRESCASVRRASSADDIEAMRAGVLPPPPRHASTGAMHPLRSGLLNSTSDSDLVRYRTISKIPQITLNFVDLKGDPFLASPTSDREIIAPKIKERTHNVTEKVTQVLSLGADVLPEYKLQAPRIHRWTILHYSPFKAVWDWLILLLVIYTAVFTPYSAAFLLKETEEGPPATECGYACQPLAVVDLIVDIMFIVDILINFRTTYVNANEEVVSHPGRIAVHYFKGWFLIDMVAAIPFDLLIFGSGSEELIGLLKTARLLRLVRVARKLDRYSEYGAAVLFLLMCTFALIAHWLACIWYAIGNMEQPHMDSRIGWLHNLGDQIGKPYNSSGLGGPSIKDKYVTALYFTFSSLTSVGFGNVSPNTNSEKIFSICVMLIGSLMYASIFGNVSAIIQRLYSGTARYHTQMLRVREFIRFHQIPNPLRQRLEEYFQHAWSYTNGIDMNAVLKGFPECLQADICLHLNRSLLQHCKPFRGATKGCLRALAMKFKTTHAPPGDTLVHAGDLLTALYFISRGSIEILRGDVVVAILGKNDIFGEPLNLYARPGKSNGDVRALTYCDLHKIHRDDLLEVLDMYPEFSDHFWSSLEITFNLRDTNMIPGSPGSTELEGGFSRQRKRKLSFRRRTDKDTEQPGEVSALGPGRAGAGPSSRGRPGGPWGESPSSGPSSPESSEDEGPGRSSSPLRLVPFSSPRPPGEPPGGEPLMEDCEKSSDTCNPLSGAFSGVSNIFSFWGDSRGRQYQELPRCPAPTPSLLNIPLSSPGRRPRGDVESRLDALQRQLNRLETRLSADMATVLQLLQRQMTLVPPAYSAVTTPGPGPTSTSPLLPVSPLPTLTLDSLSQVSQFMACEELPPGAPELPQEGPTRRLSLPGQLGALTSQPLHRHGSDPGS
For `COC(=O)c1ccc(C)c(NC(=O)CCc2ccc(OC)cc2)c1`, the “hERG current change (%, negative = inhibition) at 10uM” value was -3.01%.
`CN(C)S(=O)(=O)c1cccc(C(=O)N(Cc2ccc(F)cc2)Cc2ccco2)c1` was tested, and the “hERG current change (%, negative = inhibition) at 10uM” value was -52.3%.
With `CC(=NCCCn1ccnc1)c1c(O)n(C)c(=O)n(C)c1=O` the “hERG current change (%, negative = inhibition) at 10uM” value was -9.42%.
In the case of `O=C(CN1CCN(C(=O)c2cncn2-c2ccc(F)cc2)CC1)Nc1ccccc1C(F)(F)F`, the “hERG current change (%, negative = inhibition) at 10uM” value is reported as -70%.
In the case of `CC(C)CC(C(=O)N1CCc2ccccc2C1)N1C(=O)c2ccccc2C1=O` (stereo not shown), the “hERG current change (%, negative = inhibition) at 10uM” value is reported as -50.3%.
For `O=C(/C(C=Nc1ccc(Br)cc1)=C(/O)c1ccco1)C(F)(F)F`, the “hERG current change (%, negative = inhibition) at 10uM” value was -52.6%.
With `O=C(Nc1nccs1)C1CCN(S(=O)(=O)c2cccs2)CC1` the “hERG current change (%, negative = inhibition) at 10uM” value was -24.1%.
In the case of `O=C(COC(=O)/C=C/c1cccc(Br)c1)NC1CC1`, the “hERG current change (%, negative = inhibition) at 10uM” value is reported as -2.84%.
`CC(C)OC(=O)CC(=O)CSc1nc2c(cc1C#N)CCCCCC2` was tested, and the “hERG current change (%, negative = inhibition) at 10uM” value was -4.33%.
In the case of `CC(NC(=O)Nc1ccccc1)C(c1cccs1)N1CCN(C)CC1` (stereo not shown), the “hERG current change (%, negative = inhibition) at 10uM” value is reported as -17.8%.
In the case of `Nc1c2c(nc3ccc(Br)cc13)N(C1CCCCC1)CC2.O=C(O)C(=O)O`, the “hERG current change (%, negative = inhibition) at 10uM” value is reported as -70.1%.
With `CCOC(=O)c1sc(NC(=O)CN2CCCC2)c(C(=O)OCC)c1C` the “hERG current change (%, negative = inhibition) at 10uM” value was -6.37%.
For `CC(=O)Nc1ccc(NC(=O)C(C)Sc2nnc(C3CC3)n2-c2ccccc2)cc1` (stereo not shown), the “hERG current change (%, negative = inhibition) at 10uM” value was 8.37%.
With `CCOC(=O)c1c(C)[nH]c(C)c1C(=O)CSc1nnc(-c2ccco2)n1Cc1ccccc1` the “hERG current change (%, negative = inhibition) at 10uM” value was -19.3%.
With `CSc1ccccc1OC1CCN(Cc2ccccc2)CC1.Cl` the “hERG current change (%, negative = inhibition) at 10uM” value was -24.3%.
For `CCCC(=O)Nc1nnc(SCC(=O)N2C(C)CCCC2C)s1` (stereo not shown), the “hERG current change (%, negative = inhibition) at 10uM” value was -50.1%.
With `CCOC(=O)CSc1nnc(-c2ccoc2C)n1-c1ccc(OCC)cc1` the “hERG current change (%, negative = inhibition) at 10uM” value was -66.5%.
With `C=CCn1c(SCC(=O)Nc2ccc(C(=O)OC(C)C)cc2)nnc1-c1cccs1` the “hERG current change (%, negative = inhibition) at 10uM” value was 5.07%.
In the case of `Cc1cc2nc(/N=C(\N)NC(=O)N3c4ccccc4Sc4ccccc43)nc(C)c2cc1C`, the “hERG current change (%, negative = inhibition) at 10uM” value is reported as -38.9%.
`O=C(COC(=O)CCNS(=O)(=O)c1ccccc1)Nc1ccc(OC(F)F)cc1` was tested, and the “hERG current change (%, negative = inhibition) at 10uM” value was -60.3%.
In the case of `COc1ccc(N2CC(C(=O)OCC(=O)c3ccccc3)CC2=O)cc1` (stereo not shown), the “hERG current change (%, negative = inhibition) at 10uM” value is reported as -9.34%.
In the case of `COCCNC(=O)C1CC(=O)N(c2ccc(OC)cc2)C1c1ccc(OC)cc1` (stereo not shown), the “hERG current change (%, negative = inhibition) at 10uM” value is reported as 9.03%.
`COCCn1c(SCCN2CCOCC2)nc2c1c(=O)[nH]c(=O)n2C` was tested, and the “hERG current change (%, negative = inhibition) at 10uM” value was 14.2%.
`O=[N+]([O-])c1ccc(S(=O)(=O)NCCc2cn3ccccc3n2)cc1` was tested, and the “hERG current change (%, negative = inhibition) at 10uM” value was -40.6%.
With `COc1ccccc1C/C(N)=N/OC(=O)COc1ccc(C)cc1C` the “hERG current change (%, negative = inhibition) at 10uM” value was 17.4%.
`Cc1cc(C)[n+](-c2ccc(Oc3ccccc3)c(S(=O)(=O)[O-])c2)[nH]1` was tested, and the “hERG current change (%, negative = inhibition) at 10uM” value was 13.6%.
`Cc1sc2ncn(CC(=O)N3CCN(c4ccccn4)CC3)c(=O)c2c1S(=O)(=O)N1CCCCC1` was tested, and the “hERG current change (%, negative = inhibition) at 10uM” value was -36.7%.
With `O=C(OC(C(=O)Nc1ccc([N+](=O)[O-])cc1Br)c1ccccc1)c1ccccc1` (stereo not shown) the “hERG current change (%, negative = inhibition) at 10uM” value was 5.91%.
In the case of `CC(C)c1nc2c(s1)CCc1onc(-c3cccc([N+](=O)[O-])c3)c1-2`, the “hERG current change (%, negative = inhibition) at 10uM” value is reported as 16.4%.
In the case of `COc1ccc(C(=O)NC(=S)NC(C)c2ccccc2)cc1` (stereo not shown), the “hERG current change (%, negative = inhibition) at 10uM” value is reported as 21.8%.
In the case of `CCOC(=O)[C@@H](CCc1ccccc1)N[C@H](C)C(=O)N1[C@H](C(=O)O)C[C@@H]2CCC[C@@H]21`, the “hERG current change (%, negative = inhibition) at 10uM” value is reported as 15.9%.
With `CCOC(=O)C1CCN(c2cc(C)nc3cc(-c4cccc(F)c4)nn23)CC1` the “hERG current change (%, negative = inhibition) at 10uM” value was -5.74%.
`Cc1cccc(C)c1C(=NCCN(C)C)c1ccccc1.Cl` was tested, and the “hERG current change (%, negative = inhibition) at 10uM” value was -41.3%.
With `CC1CN(C(=O)c2ccccc2OCc2ccc(Cl)cc2Cl)CC(C)O1` (stereo not shown) the “hERG current change (%, negative = inhibition) at 10uM” value was -37.7%.
For `COc1ccccc1NC(=O)CSc1ccc2nnc(-c3ccc(C)cc3)n2n1`, the “hERG current change (%, negative = inhibition) at 10uM” value was -26.6%.
In the case of `O=C(CCS(=O)(=O)c1ccccc1)N1CCN(c2ccc(F)cc2)CC1`, the “hERG current change (%, negative = inhibition) at 10uM” value is reported as -35.9%.
With `Cc1cc(-c2ccccc2)c(C#N)c(SCC(N)=O)n1` the “hERG current change (%, negative = inhibition) at 10uM” value was -3.47%.
In the case of `CCC(=O)N1CCN(c2ccc(NC(=O)c3ccc(Br)o3)cc2)CC1`, the “hERG current change (%, negative = inhibition) at 10uM” value is reported as -26.9%.
`CC(Cc1ccccc1)NC(=O)/C=C/c1ccc([N+](=O)[O-])cc1` (stereo not shown) was tested, and the “hERG current change (%, negative = inhibition) at 10uM” value was -51.7%.
`Oc1ccccc1N1CCN(c2ncnc3scc(-c4ccccc4)c23)CC1` was tested, and the “hERG current change (%, negative = inhibition) at 10uM” value was 4.04%.
With `O=C(Nc1ccccc1N1CCOCC1)c1cccnc1` the “hERG current change (%, negative = inhibition) at 10uM” value was 15%.
With `OCC(O)C(O)C(O)C(O)C1NCCS1` (stereo not shown) the “hERG current change (%, negative = inhibition) at 10uM” value was 0.867%.
`CCN1CCN(c2ccc(S(=O)(=O)N3CCCCC3)cc2NC(=O)COc2ccc(Cl)c(C)c2)CC1` was tested, and the “hERG current change (%, negative = inhibition) at 10uM” value was -34.5%.
With `Clc1ccc(SCCn2ccnc2)cc1` the “hERG current change (%, negative = inhibition) at 10uM” value was -1.48%.
For `CCNC(=O)CC1SC(=Nc2ccc(Cl)cc2)N(CC)C1=O` (stereo not shown), the “hERG current change (%, negative = inhibition) at 10uM” value was -0.837%.
In the case of `C=CCc1cc(C)ccc1OCCOCCN1CCN(C)CC1.O=C(O)C(=O)O`, the “hERG current change (%, negative = inhibition) at 10uM” value is reported as -10.7%.
`O=S(=O)(O/N=C1\CCCc2ccccc21)c1ccccc1` was tested, and the “hERG current change (%, negative = inhibition) at 10uM” value was 7.59%.
With `Cc1nn(CC2CCCCC2)c(N)c1-c1ccccc1` the “hERG current change (%, negative = inhibition) at 10uM” value was -12.2%.
With `O=C(Nc1cccc(C(F)(F)F)c1)NC1CCCCC1` the “hERG current change (%, negative = inhibition) at 10uM” value was -3.18%.
With `CCCN(Cc1ccccc1)C(=S)Nc1ccc(OCC)cc1` the “hERG current change (%, negative = inhibition) at 10uM” value was -35.8%.
For `COc1cc2c(cc1OC)-c1cc(NC3CC3)nc(=O)n1CC2`, the “hERG current change (%, negative = inhibition) at 10uM” value was -24.8%.
In the case of `CCCCCC(=O)N1CCN(c2ccc(C(C)=O)cc2F)CC1`, the “hERG current change (%, negative = inhibition) at 10uM” value is reported as -60.9%.
With `COc1ccc(C(=O)N2CCC(C(=O)Nc3ccc4c(c3)OCCO4)CC2)cc1` the “hERG current change (%, negative = inhibition) at 10uM” value was -44.2%.
For `COc1cccc(Cl)c1NC(=O)N1CCN(c2ccnc3cc(Cl)ccc23)CC1`, the “hERG current change (%, negative = inhibition) at 10uM” value was -44.1%.
In the case of `Cl.OC1(c2ccccc2)CCN(Cc2ccccc2)C2CCCCC21` (stereo not shown), the “hERG current change (%, negative = inhibition) at 10uM” value is reported as -15.6%.
With `O=C(C1CC(=O)N(c2ccc(F)cc2)C1)N1CCCCCC1` (stereo not shown) the “hERG current change (%, negative = inhibition) at 10uM” value was -6.27%.
For `COc1ccc(Nc2cc(C)nc3ccccc23)cc1.Cl`, the “hERG current change (%, negative = inhibition) at 10uM” value was -36.5%.
With `O=C(c1cccs1)N1CCCN(c2ncnc3scc(-c4ccccc4)c23)CC1` the “hERG current change (%, negative = inhibition) at 10uM” value was -60.7%.
